Data: PubChem BioAssay
Values without a mark were called inactive. For some of these results: Measured potencies and affinities stand elsewhere. Active and inactive are the calls of the source. Unless noted, how the calls were made is not given here.

What was measured:
[1] = antimalarial activity against Dd2 strain (AID 2302;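 active means growth inhibition above 50% at the single 2 µM test dose, taken to imply half-maximal potency below 2 µM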;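 further: 0% = DMSO untreated growth and 100% = chloroquine plus artemisinin killed control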); details: P. falciparum Dd2 in RBCs, LDH growth readout, 72 h; at 2 µM; active compounds read high
[2] = HepG2 cytotoxicity, primary screen, cytotoxicity control for P. falciparum antimalarial project, cell-based, ATP luminescence (AID 2303;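 active means inhibition above 50%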;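 further: 0% = DMSO wells and 100% = digitonin-killed cells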); details: HepG2 viability, 24-48 h, at 10 µM, active compounds read high
[3] = molecular target: L-lactate dehydrogenase (Plasmodium falciparum (isolate CDC / Honduras)) (UniProt Q27743); assay: PfLDH activity inhibition – cell lysate, 3D7 strain, counter-screen for P. falciparum growth inhibition project (AID 2304);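 further: 0% = vehicle and 100% = reference inhibitor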; details: P. falciparum 3D7 crude extract, LDH APAD/NBT absorbance; at 2 µM; active compounds read high
Chain of L-lactate dehydrogenase (Plasmodium falciparum (isolate CDC / Honduras)) (Q27743 whole entry, looked up): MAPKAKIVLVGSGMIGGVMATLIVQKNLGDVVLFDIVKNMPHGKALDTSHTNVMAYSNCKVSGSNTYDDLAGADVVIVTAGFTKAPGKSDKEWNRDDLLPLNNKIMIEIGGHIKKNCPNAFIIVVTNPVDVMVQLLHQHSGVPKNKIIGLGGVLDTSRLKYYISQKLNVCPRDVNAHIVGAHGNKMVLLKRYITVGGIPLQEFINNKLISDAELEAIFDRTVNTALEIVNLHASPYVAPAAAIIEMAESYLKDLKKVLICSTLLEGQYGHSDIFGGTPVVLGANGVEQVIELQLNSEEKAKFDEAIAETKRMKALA

[4] = inhibition of 3D7 malaria parasite growth – strain 3D7 (AID 2306);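 further: 0% = DMSO wells and 100% = chloroquine plus artemisinin control wells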; details: P. falciparum 3D7 erythrocytic growth, LDH absorbance, 72 h; at 2 µM; active compounds read high
[5] = molecular target: Calcium-dependent protein kinase 1 (Plasmodium falciparum (isolate 3D7)) (UniProt P62344); assay: PfCDPK1 kinase inhibitors, biochemical, TCAMS library (AID 1159585; cut-off not given, nearly all actives have IC50 up to about 0.98 µM;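 further: inhibitors leave more ATP so luminescence rises with inhibition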); details: recombinant PfCDPK1, Kinase-Glo ATP depletion luminescence
Chain of Calcium-dependent protein kinase 1 (Plasmodium falciparum (isolate 3D7)) (P62344 whole entry, looked up): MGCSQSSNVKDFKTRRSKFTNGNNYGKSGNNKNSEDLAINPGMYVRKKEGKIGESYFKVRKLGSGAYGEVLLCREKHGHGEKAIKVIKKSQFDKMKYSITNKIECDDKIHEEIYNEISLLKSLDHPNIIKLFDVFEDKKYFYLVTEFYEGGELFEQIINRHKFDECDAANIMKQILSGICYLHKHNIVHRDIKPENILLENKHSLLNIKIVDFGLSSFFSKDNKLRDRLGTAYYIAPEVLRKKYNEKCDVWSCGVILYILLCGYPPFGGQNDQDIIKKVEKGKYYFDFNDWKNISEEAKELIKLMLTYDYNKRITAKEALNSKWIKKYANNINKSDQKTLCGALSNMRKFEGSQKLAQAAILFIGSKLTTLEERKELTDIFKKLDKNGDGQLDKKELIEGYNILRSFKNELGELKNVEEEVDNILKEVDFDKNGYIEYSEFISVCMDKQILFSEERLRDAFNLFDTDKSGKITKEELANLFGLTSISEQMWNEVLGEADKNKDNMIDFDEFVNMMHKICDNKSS

[6] = molecular target: Plasmodium falciparum protein kinase 6 (PK6, PF3D7_1337100) (UniProt Q8IDW1); assay: PfPK6 kinase inhibitors, biochemical, TCAMS library (AID 1159586); details: recombinant PfPK6, Kinase-Glo ATP depletion luminescence
Chain of Plasmodium falciparum protein kinase 6 (PK6, PF3D7_1337100) (Q8IDW1 1-305): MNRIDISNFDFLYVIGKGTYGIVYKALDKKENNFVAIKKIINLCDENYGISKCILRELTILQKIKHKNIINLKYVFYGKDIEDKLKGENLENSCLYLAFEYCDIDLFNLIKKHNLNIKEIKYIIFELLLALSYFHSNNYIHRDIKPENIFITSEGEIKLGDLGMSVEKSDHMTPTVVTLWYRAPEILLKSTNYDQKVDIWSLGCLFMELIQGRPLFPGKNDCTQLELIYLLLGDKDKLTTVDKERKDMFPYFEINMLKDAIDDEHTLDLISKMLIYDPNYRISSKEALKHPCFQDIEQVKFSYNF

[7] = molecular target: Protein kinase 7 (PK7), Plasmodium falciparum 3D7 (PF3D7_0213400) (UniProt Q7YTF7); assay: inhibition of Plasmodium PK7 catalytic activity – biochemical, TCAMS antimalarial set, Kinase-Glo luminescence (AID 1159587); details: recombinant PfPK7, Kinase-Glo ATP depletion luminescence
Chain of Protein kinase 7 (PK7), Plasmodium falciparum 3D7 (PF3D7_0213400) (Q7YTF7 1-343): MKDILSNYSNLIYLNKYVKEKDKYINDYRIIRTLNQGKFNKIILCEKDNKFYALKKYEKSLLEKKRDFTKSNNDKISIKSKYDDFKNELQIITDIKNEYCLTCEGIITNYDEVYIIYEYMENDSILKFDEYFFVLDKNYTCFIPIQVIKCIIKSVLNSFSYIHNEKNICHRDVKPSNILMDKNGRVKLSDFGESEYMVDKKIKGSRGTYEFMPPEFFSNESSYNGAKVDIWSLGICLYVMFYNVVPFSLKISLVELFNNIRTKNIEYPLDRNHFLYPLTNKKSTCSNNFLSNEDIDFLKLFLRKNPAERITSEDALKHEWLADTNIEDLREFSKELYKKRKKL

[8] = molecular target: Calcium-dependent protein kinase 4 (Plasmodium falciparum (isolate 3D7)) (UniProt Q8IBS5); assay: PfCDPK4 kinase inhibitors, biochemical, TCAMS library (AID 1159588; cut-off not given, nearly all actives have IC50 up to about 0.91 µM); details: recombinant PfCDPK4, Kinase-Glo ATP depletion luminescence
Chain of Calcium-dependent protein kinase 4 (Plasmodium falciparum (isolate 3D7)) (Q8IBS5 whole entry, looked up): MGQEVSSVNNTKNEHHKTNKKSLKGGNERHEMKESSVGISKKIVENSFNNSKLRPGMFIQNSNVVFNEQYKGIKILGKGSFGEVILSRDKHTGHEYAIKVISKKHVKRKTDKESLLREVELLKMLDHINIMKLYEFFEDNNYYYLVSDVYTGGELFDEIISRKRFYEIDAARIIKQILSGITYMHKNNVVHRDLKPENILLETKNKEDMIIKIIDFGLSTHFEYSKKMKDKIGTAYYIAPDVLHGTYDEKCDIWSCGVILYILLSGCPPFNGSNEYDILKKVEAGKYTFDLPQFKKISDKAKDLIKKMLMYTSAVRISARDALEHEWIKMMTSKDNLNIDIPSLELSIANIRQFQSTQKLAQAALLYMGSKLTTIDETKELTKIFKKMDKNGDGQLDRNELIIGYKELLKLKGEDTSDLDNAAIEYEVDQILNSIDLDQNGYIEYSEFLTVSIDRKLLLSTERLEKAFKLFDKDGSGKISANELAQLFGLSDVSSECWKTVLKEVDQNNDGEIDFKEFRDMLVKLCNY

Row | SMILES | growth inhibition [1] | inhibition [2] | inhibition [3] | growth inhibition [4] | outcome [5] | outcome [6] | outcome [7] | outcome [8]
1 | Cc1cccc2[nH]c(-c3cccc(-c4cccc(NC(=O)CCc5cnc[nH]5)c4)c3)nc12 | 86% (active) | 16% | 0% | 102% (active) | inactive | inactive | inactive | inactive
2 | COc1cc(NC(=O)c2nn(CCCN3CCC(N4CCCC4)CC3)cc2-c2ccc(Cl)c(Cl)c2)cc(OC)c1OC | 100% (active) | 76% (active) | -5% | 103% (active) | inactive | inactive | inactive | inactive
3 | CC(C)(C)NS(=O)(=O)c1cc(C(=O)N2CCC(CCN3CCC(C(=O)c4ccc(F)cc4)CC3)(c3cccc(F)c3)CC2)c(Cl)cc1F | 99% (active) | -1% | 4% | 99% (active) | inactive | inactive | inactive | inactive
4 | CCOc1c(CNCCCNc2nc3ccccc3[nH]2)cc(Br)cc1OC | 0% | 29% | 2% | 99% (active) | inactive | inactive | inactive | inactive
5 | CN(C)CCCn1cncc1-c1ccc2ncnc(Nc3ccc4c(cnn4Cc4ccccc4)c3)c2c1 | 77% (active) | 17% | -2% | 101% (active) | inactive | inactive | inactive | inactive
6 | O=C(NCc1ccc(F)cc1)c1ccc(N2CCN(c3ccncc3)CC2)cn1 | 81% (active) | 7% | -2% | 98% (active) | inactive | inactive | inactive | inactive
7 | CN(C)c1c(CNCCCCCCNCc2ccc3ccccc3c2N(C)C)ccc2ccccc12 | 51% (active) | 100% (active) | -2% | 100% (active) | inactive | inactive | inactive | inactive
8 | Cc1ccc(Nc2nc(C)cc(NCc3ccc(-n4ccnc4)cc3)n2)cc1 | 100% (active) | 33% | 1% | 101% (active) | inactive | inactive | inactive | inactive
9 | N#Cc1cc(C(=O)Nc2ccccc2)c(N)nc1SCC(=O)NC(c1ccccc1)c1cccs1 (stereo not drawn) | 100% (active) | 34% | -1% | 98% (active) | inactive | inactive | inactive | inactive
10 | COc1c(C2CCN(CCCCNC(=O)c3cc(-c4ccc(C#N)cc4)n[nH]3)CC2)ccc2c1CCCC2 | 15% | 36% | -6% | 86% (active) | inactive | inactive | inactive | inactive
11 | CCOc1ccc2ccccc2c1CNCCCCCCNCc1c(OCC)ccc2ccccc12 | 89% (active) | 100% (active) | -2% | 100% (active) | inactive | inactive | inactive | inactive
12 | Cc1cccc2[nH]c(-c3ccc(-c4ccc(NC(=O)Nc5ccc(Cl)cc5)cc4)cc3)nc12 | 100% (active) | 52% (active) | -5% | 101% (active) | inactive | inactive | inactive | inactive
13 | COc1cccc2cc(C(=O)N[C@@H](CC(C)C)C(=O)N[C@H](/C=N/N3CCOC3=O)CC(C)C)oc12 | 72% (active) | 4% | -2% | 90% (active) | inactive | inactive | inactive | inactive
14 | CC1CCC(C[C@@H](C(=O)N[C@H](C(=O)Nc2nccs2)[C@@H](C)O)[C@H](CCC(F)(F)F)N(O)C=O)CC1 (stereo partly drawn) | 94% (active) | -8% | 3% | 95% (active) | inactive | inactive | inactive | inactive
15 | CN(C)c1ccc2nc(N)nc(N)c2c1Cl | -1% | 68% (active) | 2% | 98% (active) | inactive | inactive | inactive | inactive
16 | Cc1ccc(C)c2sc(N3CCN(C(=O)c4ccc([N+](=O)[O-])o4)CC3)nc12 | 89% (active) | -2% | 2% | 96% (active) | inactive | inactive | inactive | inactive
17 | Cc1cccc2[nH]c(-c3cccc(-c4ccc(NC(=O)Nc5ccc(Cl)c(Cl)c5)cc4)c3)nc12 | 83% (active) | 53% (active) | 7% | 102% (active) | inactive | inactive | inactive | inactive
18 | CC(C)(Oc1c(C2CCN(CCCCNC(=O)c3ccc(-c4ccc(Cl)cc4)cc3)CC2)ccc2c1CCCC2)C(N)=O | 5% | 100% (active) | 1% | 93% (active) | inactive | inactive | inactive | inactive
19 | COc1cccc(C(=O)NC(C=Cc2ccccc2)c2cc(Cl)c3cccnc3c2O)c1 (stereo not drawn) | 58% (active) | 27% | -1% | 95% (active) | inactive | inactive | inactive | inactive
20 | Cc1cccc(-c2cc3cc(Nc4ccnc5cc(-c6nccs6)ccc45)ccc3[nH]2)c1 | 100% (active) | 0% | 1% | 101% (active) | inactive | inactive | inactive | inactive
21 | CNCCNCc1ccc(-c2ccc(-c3nc4ccc(C(F)(F)F)cc4[nH]3)cc2)cc1 | 92% (active) | 28% | 1% | 99% (active) | inactive | inactive | inactive | inactive

Row | SMILES | growth inhibition [1] | inhibition [2] | inhibition [3] | growth inhibition [4] | outcome [5] | outcome [6] | outcome [7] | outcome [8]
22 | CN1CCN(CCCN(Cc2ccc(-c3cccc(CNCc4ccc5c(c4)OCO5)c3)cc2)C(=O)CCC2CCCC2)CC1 | 85% (active) | 24% | -5% | 92% (active) | inactive | inactive | inactive | inactive
23 | O=C(Cn1c(CCc2cccc(F)c2F)nc(=O)c2ccccc21)N(CCCN1CCCCC1)Cc1ccc(-c2ccc(C(F)(F)F)cc2)cc1 | 94% (active) | 100% (active) | -2% | 103% (active) | inactive | inactive | inactive | inactive
24 | COc1cccc(-c2cc(C(F)(F)F)n3ncc(C(=O)Nc4cc(C)ccc4O)c3n2)c1 | 99% (active) | -4% | 3% | 98% (active) | inactive | inactive | inactive | inactive
25 | CCOc1cc(C)ccc1C1CCN(CCCCNC(=O)c2cccc(-c3ccc(C(F)(F)F)cc3)c2)CC1 | 55% (active) | 39% | 2% | 99% (active) | inactive | inactive | inactive | inactive
26 | Cc1cc(NC(=O)c2ccsc2)ccc1OC1CCN(Cc2ccc(F)cc2)CC1 | 47% | 9% | -2% | 83% (active) | inactive | inactive | inactive | inactive
27 | Cc1nnsc1C(=O)Nc1cccc(-c2cccc(-c3nc4ccc(C(F)(F)F)cc4[nH]3)c2)c1 | 100% (active) | 70% (active) | 1% | 101% (active) | inactive | inactive | inactive | inactive
28 | CCOc1cc(C(C)C)ccc1C1CCN(CCCCNC(=O)c2ccc(NC(=O)c3ccc(Cl)cc3)cc2)CC1 | 98% (active) | 32% | 2% | 101% (active) | inactive | inactive | inactive | inactive
29 | CCCc1cc(Cc2cnc(N)nc2N)cc(CCC)c1OCCCCC(=O)OC | -5% | -7% | -5% | 94% (active) | inactive | inactive | inactive | inactive
30 | CCOc1ccc(C(=O)Nc2cc(Br)c3c(c2)CNCC3)cc1C(F)(F)F | 22% | 15% | 6% | 98% (active) | inactive | inactive | inactive | inactive
31 | CC(C)CCNc1nc(NCc2ccccc2)c2cc(O)ccc2n1 | 92% (active) | 25% | 3% | 103% (active) | inactive | inactive | inactive | inactive
32 | CCCCCN1C(=O)N(c2ccc(Cl)c(Cl)c2)C(N(O)C(=O)Nc2ccc(Cl)c(Cl)c2)C1(C)C (stereo not drawn) | 99% (active) | -2% | 6% | 94% (active) | inactive | inactive | inactive | inactive
33 | CCCNC(=O)c1cncc(-c2ccc(CNC(CC)c3ccccc3)cc2)c1 (stereo not drawn) | 1% | 20% | 0% | 92% (active) | inactive | inactive | inactive | inactive
34 | O=S(=O)(Nc1cccc(CCN2CCC(N3CCCCC3)CC2)c1)c1cccc2cccnc12 | 17% | 0% | 1% | 98% (active) | inactive | inactive | inactive | inactive
35 | COc1ccc(CNC2CCN(C)CC2)cc1-c1ccc(S(=O)(=O)NCCN2CCCC2)s1 | 1% | 2% | -2% | 90% (active) | inactive | inactive | inactive | inactive
36 | CCc1sc(N2CCN(C)CC2)nc1C(=O)NCCc1ccc(Cl)c(Cl)c1 | 49% | 5% | 5% | 92% (active) | inactive | inactive | inactive | inactive
37 | O=C(NCCCCN1CCC(c2ccc3c(c2O)CCCC3)CC1)c1ccc(NC(=O)c2ccc(Cl)cc2)cc1 | 100% (active) | 99% (active) | -2% | 100% (active) | inactive | inactive | inactive | inactive
38 | CCCCCNc1ccnc2cc(Cl)ccc12 | 99% (active) | 12% | -2% | 97% (active) | inactive | inactive | inactive | inactive
39 | Fc1ccc2nc(-c3ccc(-c4cccc(CN5CCC(CCN6CCCCC6)CC5)c4)cc3)[nH]c2c1 | 100% (active) | 96% (active) | 5% | 101% (active) | inactive | inactive | inactive | inactive
40 | CCOc1cc2ncnc(Nc3ccc(OCc4c(F)cccc4F)c(OC)c3)c2cc1OCC | 60% (active) | 7% | -2% | 96% (active) | inactive | inactive | inactive | inactive
41 | Cc1ccc(NC(=O)c2ccc(Cl)cc2)cc1-c1ccc(C(=O)Nc2ccncc2)cc1 | 5% | 36% | 3% | 98% (active) | inactive | inactive | inactive | inactive
